Results reported in PubChem BioAssay (EPA / NIEHS).
Several values for one entry are separate records, joined by “and”; a condition that tells them apart may be missing. Equal entries are not always repeated. Results filed as inconclusive are left out. The source holds several records for some structures; these can differ, active in one and inactive in another. Activity calls are given as the source filed them. How the source made its calls, unless noted: active means hit-call score of the fitted dose curve at least 0.9, where 1 is the maximum; inactive means score below 0.9.

Key:
[1] = ATG_PBREM_CIS: Attagene CIS-FACTORIAL HepG2 Assay for human Phenobarbital-responsive Enhancer Module (PBREM) (AID 2282955); conditions: HepG2 PBREM cis-reporter, Attagene multiplexed transcription; actives raise or lower the signal
How it was run: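 HepG2, transient MRTU transfection, 24 h dosing; RNA → oligo(dT) RT → PCR → 6-FAM extension → HpaI → CE. Bidirectional fit vs DMSO.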

[2] = molecular target: Paired box protein Pax-6 (Homo sapiens) (UniProt P26367); assay: ATG_Pax6_CIS: Attagene CIS-FACTORIAL HepG2 Assay for human Paired Box 6 (PAX6) (AID 2282956); conditions: HepG2 CIS-FACTORIAL PAX6 reporter transcription, RNA readout; actives raise or lower the signal
Chain of Paired box protein Pax-6 (Homo sapiens) (P26367 whole entry, looked up): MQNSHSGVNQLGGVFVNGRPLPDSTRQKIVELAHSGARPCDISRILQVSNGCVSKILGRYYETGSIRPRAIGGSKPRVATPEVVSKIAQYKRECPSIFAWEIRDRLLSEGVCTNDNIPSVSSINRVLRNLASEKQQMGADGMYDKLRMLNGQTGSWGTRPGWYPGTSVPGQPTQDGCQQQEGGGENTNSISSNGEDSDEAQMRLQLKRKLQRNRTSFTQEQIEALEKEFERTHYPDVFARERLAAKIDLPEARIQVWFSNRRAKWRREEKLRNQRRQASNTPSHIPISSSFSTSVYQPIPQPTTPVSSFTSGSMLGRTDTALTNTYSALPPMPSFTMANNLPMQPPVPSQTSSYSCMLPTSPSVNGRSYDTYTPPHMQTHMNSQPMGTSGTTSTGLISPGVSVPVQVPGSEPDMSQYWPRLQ
How it was run: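 Fluorescent RT-PCR products separated by capillary electrophoresis report PAX6-linked promoter mRNA in HepG2 cells 24 h post-dose. Curves fitted bidirectionally, DMSO as negative control.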

[3] = ATG_PXRE_CIS: Attagene CIS-FACTORIAL HepG2 Assay for human Pregnane X Receptor Element (PXRE) (AID 2282957); conditions: HepG2 Attagene CIS-FACTORIAL PXRE reporter, mRNA; actives raise or lower the signal
How it was run: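 Endogenous transcription factor activity in HepG2 was gauged through induction of reporter mRNA driven by a cis-regulating promoter element, sampled 24 h post-treatment. Activity was fitted in both directions against DMSO negative control.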

[4] = ATG_RORE_CIS: Attagene CIS-FACTORIAL HepG2 Assay for human RAR-related Orphan Receptor Element (RORE) (AID 2282959); conditions: HepG2 Attagene cis-factorial RORE reporter, mRNA; actives raise or lower the signal
How it was run: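 Multiplexed reporter assay measuring mRNA induction from a cis promoter element in transiently transfected HepG2 cells after 24 h treatment. Detection via RT-PCR and capillary electrophoresis fluorescence; DMSO serves as baseline.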

[5] = ATG_Sox_CIS: Attagene CIS-FACTORIAL HepG2 Assay for human SRY-box transcription factor (SOX) (AID 2282960); conditions: HepG2 Attagene cis-factorial SOX reporter, mRNA; actives raise or lower the signal
How it was run: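 Cells were transfected with reporter constructs under cis-regulatory promoters, then exposed to chemicals for 24 h. Reporter transcripts were quantified by fluorescence after RT-PCR and capillary electrophoresis; activity was fitted in both directions against DMSO.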

[6] = molecular target: Transcription factor Sp1 (Homo sapiens) (UniProt P08047); assay: ATG_Sp1_CIS: Attagene CIS-FACTORIAL HepG2 Assay for human Specificity Protein 1 (Sp1) (AID 2282961); conditions: HepG2 Sp1 cis-reporter transcription, actives raise or lower the signal
Chain of Transcription factor Sp1 (Homo sapiens) (P08047 whole entry, looked up): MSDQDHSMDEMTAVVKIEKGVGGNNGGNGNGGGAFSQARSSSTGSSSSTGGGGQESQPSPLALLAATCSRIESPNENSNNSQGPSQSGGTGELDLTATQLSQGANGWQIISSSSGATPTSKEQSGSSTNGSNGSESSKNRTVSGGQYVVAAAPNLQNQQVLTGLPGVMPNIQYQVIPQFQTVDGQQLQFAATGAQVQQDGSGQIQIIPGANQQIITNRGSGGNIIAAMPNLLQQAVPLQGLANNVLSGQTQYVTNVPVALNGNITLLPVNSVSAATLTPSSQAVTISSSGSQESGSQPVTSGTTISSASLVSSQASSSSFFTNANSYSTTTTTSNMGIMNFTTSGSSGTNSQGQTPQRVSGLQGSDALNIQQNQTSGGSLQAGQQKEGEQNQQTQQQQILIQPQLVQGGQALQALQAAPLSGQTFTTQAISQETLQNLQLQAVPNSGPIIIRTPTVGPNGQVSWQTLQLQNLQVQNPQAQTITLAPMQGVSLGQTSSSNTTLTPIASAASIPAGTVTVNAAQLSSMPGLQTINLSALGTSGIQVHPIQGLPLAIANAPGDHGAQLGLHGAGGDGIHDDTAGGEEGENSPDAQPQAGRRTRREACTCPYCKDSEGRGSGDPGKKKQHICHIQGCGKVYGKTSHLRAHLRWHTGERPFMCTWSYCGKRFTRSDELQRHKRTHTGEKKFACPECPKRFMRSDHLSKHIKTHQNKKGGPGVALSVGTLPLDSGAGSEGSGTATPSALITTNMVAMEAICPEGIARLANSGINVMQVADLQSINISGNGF
How it was run: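 Measures mRNA induction of an Sp1-linked reporter in HepG2 cells 24 h post-dosing. Multiplexed reporters read by RT-PCR and capillary electrophoresis; DMSO serves as negative control and baseline.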

[7] = ATG_SREBP_CIS: Attagene CIS-FACTORIAL HepG2 Assay for human Sterol Regulatory Element Binding (SREBP) (AID 2282962); conditions: HepG2 Attagene cis-factorial SREBP reporter, mRNA; actives raise or lower the signal
How it was run: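 Endogenous factor activity is measured in HepG2 through multiplexed reporter units under cis-element control. Following a 24 h incubation, reporter transcripts are reverse-transcribed, PCR-amplified and sized by capillary electrophoresis; activity is fitted in both directions relative to DMSO.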

[8] = molecular target: Signal transducer and activator of transcription 3 (Homo sapiens) (UniProt P40763); assay: ATG_STAT3_CIS: Attagene CIS-FACTORIAL HepG2 Assay for human Signal Transducer and Activator of Transcription 3 (STAT3) (AID 2282963); conditions: HepG2, Attagene cis-factorial STAT3 reporter transcription; actives raise or lower the signal
Chain of Signal transducer and activator of transcription 3 (Homo sapiens) (P40763 whole entry, looked up, the tested form may be a part): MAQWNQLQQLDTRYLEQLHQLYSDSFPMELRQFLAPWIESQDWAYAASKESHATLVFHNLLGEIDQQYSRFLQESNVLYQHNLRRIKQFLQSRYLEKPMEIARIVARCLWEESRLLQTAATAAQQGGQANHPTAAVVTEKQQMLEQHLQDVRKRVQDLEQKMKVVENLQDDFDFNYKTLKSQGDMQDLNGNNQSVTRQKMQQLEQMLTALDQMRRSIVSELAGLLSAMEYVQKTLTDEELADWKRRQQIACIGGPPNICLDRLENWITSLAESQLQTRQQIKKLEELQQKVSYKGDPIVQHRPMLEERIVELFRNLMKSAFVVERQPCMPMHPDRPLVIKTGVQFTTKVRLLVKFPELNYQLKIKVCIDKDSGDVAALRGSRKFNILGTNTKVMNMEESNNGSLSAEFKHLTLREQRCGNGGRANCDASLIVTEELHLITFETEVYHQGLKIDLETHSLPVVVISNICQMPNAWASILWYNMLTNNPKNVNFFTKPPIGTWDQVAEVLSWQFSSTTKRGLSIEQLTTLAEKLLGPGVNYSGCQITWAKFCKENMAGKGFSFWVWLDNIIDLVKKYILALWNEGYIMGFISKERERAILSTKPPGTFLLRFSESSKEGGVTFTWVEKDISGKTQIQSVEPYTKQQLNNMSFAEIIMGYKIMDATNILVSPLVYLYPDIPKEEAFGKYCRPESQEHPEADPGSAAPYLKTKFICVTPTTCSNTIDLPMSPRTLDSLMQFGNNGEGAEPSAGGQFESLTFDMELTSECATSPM
How it was run: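 Fluorescence intensity of 6-FAM-labelled reporter fragments, separated by capillary electrophoresis after RT-PCR, gave the signal. Cells were HepG2 transfected with cis-element reporter units and treated 24 h; fitting was bidirectional relative to DMSO.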

[9] = ATG_TA_CIS: Attagene CIS-FACTORIAL HepG2 Assay for human TA Basal Promoter (AID 2282964); conditions: HepG2 Attagene CIS-factorial TA basal promoter reporter; actives raise or lower the signal
How it was run: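 Steps: transfect HepG2 with MRTUs; dose 24 h; isolate RNA, DNase-treat, reverse-transcribe; PCR and FAM-label reporter cDNA; digest with HpaI 2h at 37 C; run capillary electrophoresis. Activity fitted both directions against DMSO.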

[10] = ATG_TCF_b_cat_CIS: Attagene CIS-FACTORIAL HepG2 Assay for human T-Cell-Factor with beta-catenin (TCF/b-cat) (AID 2282965); conditions: HepG2 TCF/beta-catenin cis-reporter transcription, actives raise or lower the signal
How it was run: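 HepG2, transient MRTU transfection, cis-element-driven reporters (endogenous TFs). 24 h compound exposure. Readout: reporter mRNA by RT-PCR + 6-FAM primer extension, HpaI digest, capillary electrophoresis. Gain/loss fit vs DMSO baseline.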

[11] = ATG_TAL_CIS: Attagene CIS-FACTORIAL HepG2 Assay for human TAL Basal Promoter (AID 2282966); conditions: HepG2 Attagene cis-factorial TAL promoter reporter; actives raise or lower the signal;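 further: background control endpoint measuring basal TAL promoter reporter mRNA not a specific factor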
How it was run: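 Endogenous transcription-factor activity is sensed in HepG2 cells through transfected cis-promoter reporter constructs. After 24 h dosing, reporter transcripts are quantified by RT-PCR and capillary electrophoresis. Gain or loss of signal is fitted relative to DMSO.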

[12] = ATG_TGFb_CIS: Attagene CIS-FACTORIAL HepG2 Assay for human Transforming Growth Factor (TGF) (AID 2282967); conditions: HepG2 Attagene CIS TGFb reporter, mRNA transcription; actives raise or lower the signal
How it was run: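 Cells were dosed for 24 hours, after which total RNA was reverse-transcribed and reporter sequences amplified, labeled and sized by capillary electrophoresis. Activity was fitted in both directions against DMSO.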

[13] = ATG_VDRE_CIS: Attagene CIS-FACTORIAL HepG2 Assay for human Vitamin D Receptor Element (VDRE) (AID 2282968); conditions: HepG2 VDRE cis-reporter transcription, actives raise or lower the signal
How it was run: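 Compounds were applied for 24 h to HepG2 cells transfected with promoter-regulated reporter units. Total RNA was reverse-transcribed, and reporter amplicons were fluorescently labelled and sized by capillary electrophoresis.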

[14] = molecular target: Nuclear receptor subfamily 1 group I member 3 (Homo sapiens) (UniProt Q14994); assay: ATG_CAR_TRANS: Attagene TRANS-FACTORIAL HepG2 Assay for human Constitutive Androstane Receptor (CAR) (AID 2282969; active means hit-call score of the fitted dose curve at least 0.9, where 1 is the maximum;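 further: activators raise reporter mRNA above DMSO so AC50 marks induction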); conditions: HepG2 Attagene TRANS-FACTORIAL CAR reporter
Chain of Nuclear receptor subfamily 1 group I member 3 (Homo sapiens) (Q14994 whole entry, looked up, the tested form may be a part): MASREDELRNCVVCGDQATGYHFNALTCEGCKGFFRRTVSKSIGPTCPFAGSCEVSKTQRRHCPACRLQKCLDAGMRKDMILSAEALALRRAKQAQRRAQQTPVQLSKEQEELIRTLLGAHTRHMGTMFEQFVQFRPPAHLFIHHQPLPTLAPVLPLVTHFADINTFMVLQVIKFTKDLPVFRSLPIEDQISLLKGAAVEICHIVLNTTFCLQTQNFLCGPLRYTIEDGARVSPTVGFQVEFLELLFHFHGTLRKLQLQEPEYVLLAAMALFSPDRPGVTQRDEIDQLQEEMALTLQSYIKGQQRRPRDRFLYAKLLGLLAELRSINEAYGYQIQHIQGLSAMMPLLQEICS
How it was run: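 Transiently transfected HepG2, multiplex TRANS reporters (CAR-Gal4 chimera driving GAL4-UAS reporter). 24 h dosing. Readout: reporter transcript by RT-PCR + capillary electrophoresis, fluorescence intensity; positive direction vs DMSO.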

[15] = molecular target: Estrogen receptor (Homo sapiens) (UniProt P03372); assay: ATG_ERa_TRANS: Attagene TRANS-FACTORIAL HepG2 Assay for human Estrogen Receptor alpha (ERa) (AID 2282970; active means hit-call score of the fitted dose curve at least 0.9, where 1 is the maximum); conditions: HepG2 Attagene TRANS ERa GAL4 reporter, mRNA
Chain of Estrogen receptor (Homo sapiens) (P03372 whole entry, looked up, the tested form may be a part): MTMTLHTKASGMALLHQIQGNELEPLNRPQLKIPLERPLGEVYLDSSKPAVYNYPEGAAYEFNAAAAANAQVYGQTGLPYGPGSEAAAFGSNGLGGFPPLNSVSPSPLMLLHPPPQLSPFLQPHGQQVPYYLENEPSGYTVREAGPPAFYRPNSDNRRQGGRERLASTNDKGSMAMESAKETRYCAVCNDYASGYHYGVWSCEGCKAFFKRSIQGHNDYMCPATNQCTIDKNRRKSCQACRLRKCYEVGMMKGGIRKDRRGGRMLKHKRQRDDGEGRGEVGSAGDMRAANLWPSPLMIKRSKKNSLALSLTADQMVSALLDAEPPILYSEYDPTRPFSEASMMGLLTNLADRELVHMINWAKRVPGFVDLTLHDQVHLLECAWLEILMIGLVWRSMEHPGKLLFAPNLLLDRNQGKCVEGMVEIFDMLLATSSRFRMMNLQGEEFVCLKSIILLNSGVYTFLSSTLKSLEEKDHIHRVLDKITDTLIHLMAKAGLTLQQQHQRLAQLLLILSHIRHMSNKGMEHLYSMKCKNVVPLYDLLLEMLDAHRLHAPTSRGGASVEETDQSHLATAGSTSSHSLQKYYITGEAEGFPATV
How it was run: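 Transfected HepG2 cells carrying GAL4-UAS-driven reporter units were dosed for 24 hours. Total RNA was reverse-transcribed, reporter sequences PCR-amplified, FAM-labelled, HpaI-digested and resolved by capillary electrophoresis. Increases over DMSO control defined activity.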

[16] = molecular target: Steroid hormone receptor ERR1 (Homo sapiens) (UniProt P11474); assay: ATG_ERRa_TRANS: Attagene TRANS-FACTORIAL HepG2 Assay for human Estrogen-Related Receptor alpha (ERRa) (AID 2282971; active means hit-call score of the fitted dose curve at least 0.9, where 1 is the maximum); conditions: HepG2 Attagene TRANS reporter, ERRa transactivation
Chain of Steroid hormone receptor ERR1 (Homo sapiens) (P11474 whole entry, looked up, the tested form may be a part): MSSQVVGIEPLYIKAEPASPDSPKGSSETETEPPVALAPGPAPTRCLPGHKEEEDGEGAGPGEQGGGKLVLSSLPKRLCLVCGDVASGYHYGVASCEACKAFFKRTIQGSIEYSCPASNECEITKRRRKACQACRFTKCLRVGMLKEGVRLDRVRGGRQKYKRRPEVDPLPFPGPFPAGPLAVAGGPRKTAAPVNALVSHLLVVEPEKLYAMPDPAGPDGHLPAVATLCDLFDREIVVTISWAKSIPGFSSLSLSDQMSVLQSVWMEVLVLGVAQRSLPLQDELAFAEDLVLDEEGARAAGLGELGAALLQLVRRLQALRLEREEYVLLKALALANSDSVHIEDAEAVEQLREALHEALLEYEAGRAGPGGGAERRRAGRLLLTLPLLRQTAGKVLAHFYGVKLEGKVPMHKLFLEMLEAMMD
How it was run: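 HepG2 cells were transiently transfected with multiple GAL4-UAS reporter units, then dosed with compound for 24 h. Total RNA was reverse-transcribed, reporter cDNA PCR-amplified and fluorescently labelled, and fragments resolved by capillary electrophoresis; induction was compared with DMSO.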

[17] = molecular target: X-box-binding protein 1 (Homo sapiens) (UniProt P17861); assay: ATG_Xbp1_CIS: Attagene CIS-FACTORIAL HepG2 Assay for human X-box Binding Protein 1 (XBP1) (AID 2282972); conditions: HepG2 XBP1 cis-element reporter, Attagene multiplex; actives raise or lower the signal
Chain of X-box-binding protein 1 (Homo sapiens) (P17861 whole entry, looked up): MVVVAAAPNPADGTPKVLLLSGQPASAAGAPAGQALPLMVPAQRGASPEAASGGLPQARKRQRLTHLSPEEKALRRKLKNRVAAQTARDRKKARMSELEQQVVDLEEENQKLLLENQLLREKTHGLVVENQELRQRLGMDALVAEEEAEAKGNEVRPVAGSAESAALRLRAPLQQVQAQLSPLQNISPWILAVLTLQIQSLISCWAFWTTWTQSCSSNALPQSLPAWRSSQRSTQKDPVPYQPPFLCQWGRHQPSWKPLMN
How it was run: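 Multiplexed cis-reporter readout in transfected HepG2 liver cells. Exposure lasted 24 hours. Activity in either direction was fitted against DMSO as negative control and baseline.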

[18] = ATG_PPRE_CIS: Attagene CIS-FACTORIAL HepG2 Assay for human Peroxisome Proliferator-activated Response Element (PPRE) (AID 2282958); conditions: HepG2 PPRE cis-element reporter, Attagene transcription factor profiling; actives raise or lower the signal
How it was run: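 Transcript-level reporter induction in transfected HepG2 cells after 24 h chemical exposure, quantified by fluorescence from RT-PCR products separated by capillary electrophoresis.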

[19] = ATG_M_19_TRANS: Attagene TRANS-FACTORIAL HepG2 Assay for M19 Transcription Factor (Internal Marker) (AID 2282974; active means hit-call score of the fitted dose curve at least 0.9, where 1 is the maximum); conditions: HepG2 Attagene TRANS-FACTORIAL M19 internal marker reporter
How it was run: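 After transfection of HepG2 with GAL4-UAS-driven reporter constructs, cells are dosed for 24 h. Total RNA is reverse-transcribed, reporter sequences PCR-amplified and labelled, then HpaI-digested and sized by capillary electrophoresis.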

[20] = ATG_GAL4_TRANS: Attagene TRANS-FACTORIAL HepG2 Assay for GAL4 (Internal Marker) (AID 2282976; active means hit-call score of the fitted dose curve at least 0.9, where 1 is the maximum); conditions: HepG2 Attagene TRANS GAL4 internal marker reporter
How it was run: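 Fluorescence from capillary electrophoresis of labelled RT-PCR products quantifies reporter mRNA induction after 24 h dosing of HepG2 cells carrying transfected GAL4-UAS reporter transcription units. Vehicle DMSO serves as baseline.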

Measured: AC50

Cc1cc(CCN2CCN(c3nsc4ccccc34)CC2)cc2c1NC(=O)CC2(C)C
active: [1] 6.35 µM | [3] 1.16 µM | [4] 6.32 µM | [6] 14.7 µM | [13] 4.92 µM | [17] 11 µM
not listed: [18] | [19] | [20]
inactive: all other assays above

Oc1cc2ccccc2c2ccccc12
active: [3] 3.71 µM
not listed: [1] | [14] | [16]
inactive: all other assays above

CC(O)CO (stereo unspecified)
not listed: [1] | [14] | [16] | [19]
inactive: all other assays above

O=C(OCCOCCOC(=O)c1ccccc1)c1ccccc1
not listed: [14] | [15] | [16] | [20]
inactive: all other assays above

CCCCCCCCCCCCCCCS(=O)(=O)Oc1ccccc1
active: [3] 0.778 µM
not listed: [16] | [18] | [19] | [20]
inactive: all other assays above

CCC(C)(C)C1CCC(O)CC1 (stereo unspecified)
active: [3] 21.9 µM [middle of 4 runs] | [10] 100 µM
inactive: [1] | [2] | [18] | [5] | [6] | [7] | [8] | [9] | [10] | [11] | [12] | [13] | [14] | [17] | [19] | [20]

O=[N+]([O-])c1ccc(O)cc1
not listed: [4] | [14] | [16] | [19]
inactive: all other assays above

CN1CCC[C@H]1c1cccnc1
active: [15] 61.2 µM
not listed: [16] | [18] | [19] | [20]
inactive: all other assays above

CN(C)C=O
not listed: [13] | [14] | [16] | [18]
inactive: all other assays above

CC(C)(C)c1cccc(C(C)(C)C)c1O
active: [2] 162 µM | [6] 165 µM | [10] 173 µM | [15] 61.4 µM | [17] 144 µM
not listed: [4] | [13] | [16] | [19]
inactive: all other assays above

OC1CCC(C2CCCCC2)CC1 (stereo unspecified)
inactive: [2] | [3] | [18] | [4] | [5] | [6] | [7] | [8] | [9] | [10] | [11] | [12] | [13] | [16] | [17] | [19] | [20]
active: [2] 127 µM | [3] 26.7 µM and 25.6 µM and 28.6 µM

CCCCCCCCC(=O)O
not listed: [13] | [14] | [16] | [18] | [20]
inactive: all other assays above

C=C(C)C(=O)OCCC(F)(F)C(F)(F)C(F)(F)C(F)(F)C(F)(F)C(F)(F)F
active: [15] 38.4 µM and 49.2 µM
not listed: [16] | [18]
inactive: all other assays above
